The full list was thinned out, with hits kept by preference.
nsP2pro inh: inhibitors of chikungunya virus nsP2 protease; Q8JUX6; FRET peptide cleavage, nsP2pro, fluorescence 1 h; Potency, µM (highest dose often 24.9 µM), usual class: inhibitors; actives 1.1% (n = 31,000); AID 1964107; further: nearly all actives have a fitted effect of over 60% in size
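Recombinant nsP2pro (150 nM) was preincubated with compound 15 min at room temperature in 10 mM Tris-HCl pH 8.0, 0.01% Tween 20. Peptide 2 FRET substrate (2.5 uM) was then added and fluorescence read after 1 h. Seven-point series, up to 25 uM.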
CHIKV nsP2 cell: secondary cell-based test for CHIKV nsP2 protease inhibitors; shares compounds with nsP2pro inh; cell-based CHIKV nsP2 protease reporter assay; Potency, µM (series often up to 51.1 µM), usual class: inhibitors; actives 10% (n = 450); AID 1964100; further: nearly all actives have a fitted effect of over 70% in size
CHIKV NSP2 FL: inhibits full-length CHIKV NSP2 enzyme; Full-length CHIKV NSP2 protease enzymatic counterscreen; shares compounds with nsP2pro inh; Potency, µM (doses to about 50.7 µM), hits mostly inhibitors; actives 39% (n = 410); further: nearly all actives have a fitted effect of over 65% in size
Furin counterscr: selectivity counter-screen for CHIKV nsP2 protease inhibitors: human furin | shares compounds with nsP2pro inh | Recombinant human furin enzymatic counterscreen, fluorogenic substrate | Potency, µM (highest dose often 50.6 µM), usual class: inhibitors | actives 6% (n = 410) | AID 1964102
Target sequence (P09958 whole entry, looked up): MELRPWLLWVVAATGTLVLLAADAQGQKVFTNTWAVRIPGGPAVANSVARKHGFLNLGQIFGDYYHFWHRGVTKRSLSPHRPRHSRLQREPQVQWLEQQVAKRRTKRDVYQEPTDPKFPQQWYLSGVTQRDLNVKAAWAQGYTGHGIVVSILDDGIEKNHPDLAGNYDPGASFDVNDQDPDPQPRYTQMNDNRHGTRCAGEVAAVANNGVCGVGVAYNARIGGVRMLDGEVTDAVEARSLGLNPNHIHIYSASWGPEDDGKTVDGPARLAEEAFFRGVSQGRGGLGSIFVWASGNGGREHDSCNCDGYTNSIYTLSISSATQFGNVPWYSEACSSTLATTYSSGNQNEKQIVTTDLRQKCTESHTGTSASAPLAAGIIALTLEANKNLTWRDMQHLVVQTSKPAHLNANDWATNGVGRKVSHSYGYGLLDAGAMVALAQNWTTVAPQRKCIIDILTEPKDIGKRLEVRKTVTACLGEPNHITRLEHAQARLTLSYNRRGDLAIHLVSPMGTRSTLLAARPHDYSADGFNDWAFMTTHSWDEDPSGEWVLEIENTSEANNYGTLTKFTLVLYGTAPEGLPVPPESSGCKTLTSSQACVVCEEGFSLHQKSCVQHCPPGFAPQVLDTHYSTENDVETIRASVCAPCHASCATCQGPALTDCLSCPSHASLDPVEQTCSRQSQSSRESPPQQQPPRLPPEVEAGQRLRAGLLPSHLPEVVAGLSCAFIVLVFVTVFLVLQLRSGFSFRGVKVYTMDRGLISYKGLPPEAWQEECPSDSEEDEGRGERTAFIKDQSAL
NS23 peptide cs: selectivity test for CHIKV nsP2 protease inhibitors: endogenous NS2/3 peptide. AID 1964103. Potency, µM (series often up to 51 µM), hits mostly inhibitors. actives 34% (n = 410). Purified CHIKV nsP2 protease, endogenous NS2/3 peptide cleavage. shares compounds with nsP2pro inh; further: nearly all actives have a fitted effect of over 55% in size
Papain counter: papain protease inhibition, counterscreen for nsP2pro inhibitors; purified papain protease activity, enzymatic inhibition; shares compounds with nsP2pro inh; actives 5% (n = 410); Potency, µM (top dose mostly 51 µM), actives largely listed as inhibitors
nsP2pro conf qHTS: confirmation of CHIKV nsP2 protease inhibitors. shares compounds with nsP2pro inh. CHIKV nsP2 protease enzymatic activity, qHTS. Potency, µM (doses to about 25.5 µM), usual class: inhibitors. actives 43% (n = 410). AID 1964105; further: nearly all actives have a fitted effect of over 75% in size
HCV NS3 counter: selectivity counter-screen for CHIKV nsP2 protease inhibitors: HCV NS3/4A; shares compounds with nsP2pro inh; HCV NS3/4A protease biochemical counterscreen; Potency, µM (titrated, usually from 50.9 µM), actives largely listed as inhibitors; actives 20% (n = 410); AID 1964106; further: nearly all actives have a fitted effect of over 55% in size
Each line names hits and unclear results; the compound was inactive in the other large screens (follow-up assays come after a bar, where shown); ! = a repeat was not active. The call rests on the fitted dose curve.

CC(C)(O)C1CC(=O)C2(C)C(CCC3(C)C(c4ccoc4)OC(=O)C4OC432)C12CCC(=O)OC2 (stereo not given)	nsP2pro inh 0.86µM | CHIKV nsP2 cell inactive | CHIKV NSP2 FL inconclusive | Furin counterscr inactive | NS23 peptide cs inactive | Papain counter inactive | nsP2pro conf qHTS inconclusive | HCV NS3 counter inconclusive
CC(C)c1cc2c(c(O)c1O)[C@@]13CCCC(C)(C)C1[C@@H](O)[C@@H]2OC3=O (stereo not given in full)	nsP2pro inh 6.1µM | CHIKV nsP2 cell inactive | CHIKV NSP2 FL inconclusive | Furin counterscr inactive | NS23 peptide cs inconclusive | Papain counter inactive | nsP2pro conf qHTS 6.2µM | HCV NS3 counter inactive
CC(C)C[C@H]1C(=O)O[C@H](Cc2ccc(N3CCOCC3)cc2)C(=O)N(C)[C@@H](CC(C)C)C(=O)O[C@H](C)C(=O)N(C)[C@@H](CC(C)C)C(=O)O[C@H](Cc2ccc(N3CCOCC3)cc2)C(=O)N(C)[C@@H](CC(C)C)C(=O)O[C@H](C)C(=O)N1C	none
COC(=O)c1ccccc1NC(=O)c1ccccc1OC(F)F	none
Fc1cc(Nc2nc(-c3ccncc3)nc3ccccc23)ccc1N1CCNCC1	none
CCCCC1(CCCC)CN(c2ccccc2)c2cc(SC)c(OCC(=O)N[C@@H](C(=O)N[C@@H](CC)C(=O)O)c3ccc(O)cc3)cc2S(=O)(=O)N1	none
O=S(=O)(NCCSc1nnnn1-c1ccccc1)c1ccc(F)cc1	none
O=C1c2ccccc2C(=O)N1c1cccnc1	none
Cc1nc2ccc(Nc3nc(-c4ccncc4)nc4ccccc34)cc2s1	none
COc1ccccc1-c1cc(Nc2cccc(CS(N)(=O)=O)c2)ncn1	none
C/C(=C(\CCOC(=O)c1ccccc1)SS/C(CCOC(=O)c1ccccc1)=C(/C)N(C=O)Cc1cnc(C)nc1N)N(C=O)Cc1cnc(C)nc1N	nsP2pro inh 8.8µM | CHIKV nsP2 cell inactive | CHIKV NSP2 FL 13µM | Furin counterscr inactive | NS23 peptide cs 5.8µM | Papain counter inactive | nsP2pro conf qHTS 8µM | HCV NS3 counter 5.8µM
CCN(CC)CCNc1ccc(CO)c2sc3ccccc3c(=O)c12	nsP2pro inh inconclusive | CHIKV nsP2 cell inconclusive | CHIKV NSP2 FL inactive | Furin counterscr inactive | NS23 peptide cs inconclusive | Papain counter inactive | nsP2pro conf qHTS inactive | HCV NS3 counter inactive
Cc1cc(OCC(=O)N2CCN(CCc3ccncc3)CC2)ccc1Cl	none
C[C@@H]1C[C@H](O)/C=C/[C@H](O)[C@@H](O)CC(=O)O1	none
Cc1cccc(S(=O)(=O)Nc2cnccc2C(=O)Nc2nc(-c3ccccc3)cs2)c1	none
NCCC(=O)N1CCC2(CC1)CN(C(=O)c1ccc(Cl)cc1)CCO2	nsP2pro inh 7.9µM | CHIKV nsP2 cell inactive | CHIKV NSP2 FL 12µM | Furin counterscr inactive | NS23 peptide cs 18µM | Papain counter inactive | nsP2pro conf qHTS 9µM | HCV NS3 counter 2.9µM
CC(C)=CC(=O)N[C@H]1C[C@@H](C(=O)N[C@H](Cc2ccccc2)C(N)=O)N(C(=O)C=C(C)C)C1	none
Cn1c(=O)n(C)c2cc(N3CCCC3)c(NC(=O)Nc3ccccc3)cc21	none
CC1CCC(=O)CC(O)C(O)CC(=O)O1 (stereo not given)	nsP2pro inh inconclusive | CHIKV nsP2 cell inactive | CHIKV NSP2 FL inactive | Furin counterscr inactive | NS23 peptide cs inactive | Papain counter inactive | nsP2pro conf qHTS inactive | HCV NS3 counter inactive
COc1ccc2[nH]c(C[C@@H]3C[C@@H](C(C)C)[C@H](CNC(=O)c4cccnc4)C=C3C)nc2n1	none
CSCCNc1nc(SCCC(F)(F)F)nc2c1ncn2[C@@H]1O[C@H](COP(=O)(O)OP(=O)(O)C(Cl)(Cl)P(=O)(O)O)[C@@H](O)[C@H]1O	none
COCC(=O)N[C@@H]1CN(Cc2cn(C)nc2C)C[C@H]1CO	none
O=S(=O)(Nc1cnc2ccccc2c1)c1ccc(NCc2cccc(Cl)c2O)cc1	none
Cc1cc(C)nc(NC(=S)N2CCN(c3cccc(S(C)(=O)=O)c3)CC2)c1	none
CCCOC(=O)c1ccccc1	none
O=C1Nc2ccccc2CN(CC2CCCCC2)C12CCNC2 (stereo not given)	none
Cc1cc(C)cc(NC(=O)CSc2nc3sc4c(c3c(=O)[nH]2)CCCC4)c1	none
NCCCC(=O)N1CCC2(CC1)CN(C(=O)c1ccc(Cl)cc1)CCO2	none
CN(CC(=O)NCc1ccc(F)cc1)S(=O)(=O)c1ccc2[nH]c3c(c2c1)CCCC3	none
NCCC[C@H](N)CC(=O)N[C@H]1CNC(=O)[C@H]([C@H]2C[C@H](O)N=C(N)N2)NC(=O)/C(=C/NC(N)=O)NC(=O)[C@H](CO)NC(=O)[C@H](CO)NC1=O	none
CC(C)=C/C(C)=N\Nc1nncc2ccccc12	none
CC(O)c1ccc(-c2ccc3ncnc(NCc4nccs4)c3c2)o1 (stereo not given)	nsP2pro inh 10µM | CHIKV nsP2 cell inconclusive | CHIKV NSP2 FL 11.6µM | Furin counterscr inactive | NS23 peptide cs 23.1µM | Papain counter inactive | nsP2pro conf qHTS inactive | HCV NS3 counter 11.6µM
Nc1cc(-c2ccncc2)c[nH]c1=O	nsP2pro inh 3.5µM | CHIKV nsP2 cell inactive | CHIKV NSP2 FL inconclusive | Furin counterscr inactive | NS23 peptide cs inconclusive | Papain counter inactive | nsP2pro conf qHTS inconclusive | HCV NS3 counter inactive
Cc1ccc(C)c(N2CCN(c3ccc(NC(=O)c4cccs4)cc3C(=O)O)CC2)c1	nsP2pro inh 5.62µM | CHIKV nsP2 cell inactive | CHIKV NSP2 FL inconclusive | Furin counterscr inactive | NS23 peptide cs 16.3µM | Papain counter inactive | nsP2pro conf qHTS 7.98µM | HCV NS3 counter 4.11µM
Cc1cccc(Nc2ccccc2C(=O)O)c1C	none
CC(=O)OCC1=C(C(=O)O)N2C(=O)[C@@H](NC(=O)[C@H](N)c3ccccc3)[C@H]2SC1	none
COc1ccc(C)c2sc(N(Cc3cccnc3)C(=O)COc3ccccc3)nc12	none

Source: PubChem
